# Assay results as given in publication PMC5540273 (PLoS ONE, 2017).
# Experiments:
# Details in all cases: concentration: 1 μM, replicates: in singlicate; n = 1
# IKK-alpha = system: T1, IKK-alpha
# T1 construct: gene CHUK
# IKK-beta = system: T2, IKK-beta
# T2 construct: gene IKBKB
# IKK-epsilon = system: T3, IKK-epsilon
# T3 construct: gene IKBKE
# INSRR = system: INSRR
# INSR = system: INSR
# IRAK1 = system: IRAK1
# IRAK3 = system: IRAK3
# IRAK4 = system: IRAK4
# ITK = system: ITK
# [1] = system: JAK1(JH1domain-catalytic)
# [2] = system: JAK1(JH2domain-pseudokinase)
# [3] = system: JAK2(JH1domain-catalytic)
# [4] = system: JAK3(JH1domain-catalytic)
# JNK1 = system: T4, JNK1
# T4 construct: gene MAPK8
# JNK2 = system: T5, JNK2
# T5 construct: gene MAPK9
# JNK3 = system: T6, JNK3
# T6 construct: gene MAPK10
# KIT-autoinhibited = system: KIT-autoinhibited
# KIT = system: KIT
# LATS1 = system: LATS1
# LATS2 = system: LATS2
# 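Further: KINOMEscan kinase panel screen.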
Compound,%Inh (IKK-alpha) [%],%Inh (IKK-beta) [%],%Inh (IKK-epsilon) [%],%Inh (INSRR) [%],%Inh (INSR) [%],%Inh (IRAK1) [%],%Inh (IRAK3) [%],%Inh (IRAK4) [%],%Inh (ITK) [%],%Inh [1] [%],%Inh [2] [%],%Inh [3] [%],%Inh [4] [%],%Inh (JNK1) [%],%Inh (JNK2) [%],%Inh (JNK3) [%],%Inh (KIT-autoinhibited) [%],%Inh (KIT) [%],%Inh (LATS1) [%],%Inh (LATS2) [%]
COc1cc(Nc2nccc(N3CCC(NC(=O)c4cc5ccccc5s4)C3)n2)cc(OC)c1OC (centres unmarked) [GSK1379760],0,0,6,4,5,18,85,4,5,8,0,76,0,17,16,23,0,36,57,5
Oc1cc(Nc2ccnc3cc(I)ccc23)ccc1F [GW552771],31,19,0,0,0,50,25,11,0,4,0,7,0,32,43,28,0,70,0,0
COc1cc(Nc2ncc3c(C)nc(-c4cc5ccccc5[nH]4)n3n2)cc(OC)c1OC [GW869516],0,0,0,53,4,2,20,0,43,0,98.5,54,11,11,0,0,22,72,0,0
COC(=O)Nc1nc2cc(Oc3ccc(NC(=O)Nc4cc(C(F)(F)F)ccc4F)cn3)ccc2[nH]1.Cl.Cl [GW681170],66,17,0,0,0,49,0,3,0,30,0,30,0,0,62,0,1,100,0,8
Cl.Cl.NCC(NC(=O)c1cc(-c2ccccc2)c(-c2ccnc3[nH]ccc23)s1)c1ccccc1 (centres unmarked) [GSK1321561],1,3,0,0,12,40,15,0,11,29,0,41,50,48,57,45,0,12,3,11
COc1cc(Nc2nccc(-c3c(-c4cccc(NC(=O)c5c(F)cccc5F)c4)nn4ccccc34)n2)cc(OC)c1OC [GSK323521],0,25,65,13,13,10,22,0,13,5,0,11,0,12,15,3,23,100,0,11
Cc1cccc(NC(=O)Nc2ccc(Oc3ncnc4ccn(C)c34)cc2)c1,27,8,0,0,0,0,0,0,0,0,30,0,9,9,0,0,97,100,5,0
c1ccc(-c2cnc3nccnn23)cc1 [AH20685],49,1,5,0,24,0,1,8,2,0,0,0,0,54,20,4,0,5,0,0
O=C(Nc1n[nH]c2cc(-c3ccoc3)ccc12)C1CC1 [SB-738481],0,0,0,0,0,0,0,0,0,0,29,18,0,8,0,6,8,77,0,3
CSc1cccc2c(-c3ccncn3)c(-c3ccc(F)cc3)nn12 [GW514786],0,0,5,3,10,10,24,0,10,1,9,9,0,24,71,75,0,0,0,16
